Measles CPE – protection of cells from measles virus; Measles virus-infected cells, CPE protection, absorbance; protection (pct of control), % at 4 µM; 1.5% of 140,000 active; in the data active = protection mostly above about 24%, no sharp cut-off; inactive = mostly below about 26%
CYP2C19 inhib – human CYP2C19 inhibition; 21% of 96,000 active; P33261; CYP2C19 Supersomes, luciferin-H EGE luminescence, 30 min; inhibition, % at 5 µM;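 active = CYP2C19 inhibition above a set limit at 5 µM in the primary screen, cut at about 50% in these data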;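 note: plate controls were negative control wells for no effect and 2.5 mM tranylcypromine positive control for full effect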
CYP2C9 activ – increases human cytochrome P450 2C9 activity | P11712 | recombinant CYP2C9, luciferin-H conversion, luminescence; active compounds read high; factor 1 = untreated enzyme, 0 = blocked | activation factor at 5 µM | 1.4% of 96,000 active;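 active = activation factor of 2 or more for CYP2C9 at a 5 µM dose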;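 note: 0 = sulfaphenazole-blocked wells and 1 = vehicle-only wells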
Target sequence (P11712 whole entry, looked up): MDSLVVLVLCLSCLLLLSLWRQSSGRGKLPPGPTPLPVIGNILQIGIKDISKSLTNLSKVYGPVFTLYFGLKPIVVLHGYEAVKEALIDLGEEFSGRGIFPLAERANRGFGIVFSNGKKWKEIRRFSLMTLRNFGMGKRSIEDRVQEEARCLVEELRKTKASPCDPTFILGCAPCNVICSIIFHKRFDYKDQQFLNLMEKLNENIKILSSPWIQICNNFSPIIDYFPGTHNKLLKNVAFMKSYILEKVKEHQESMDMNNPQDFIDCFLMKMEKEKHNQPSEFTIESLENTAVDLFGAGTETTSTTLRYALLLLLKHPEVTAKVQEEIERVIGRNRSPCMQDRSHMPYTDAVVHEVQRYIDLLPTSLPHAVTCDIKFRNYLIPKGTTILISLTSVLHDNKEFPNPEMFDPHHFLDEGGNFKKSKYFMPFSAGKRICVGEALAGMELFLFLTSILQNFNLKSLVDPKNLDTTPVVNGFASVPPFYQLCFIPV
CYP2C19 activ – increases human CYP2C19 enzyme activity | P33261 | recombinant CYP2C19, luciferin-H EGE luminescence; active compounds read high; 0 = fully inhibited enzyme, 1 = untreated enzyme | activation factor at 5 µM | 96,000 tested, under 10 active | AID 1025;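 active = activation factor of at least 2 at 5 µM in the primary screen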;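 note: 0 = wells with 2.5 mM tranylcypromine and 1 = vehicle-only wells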
CYP2C9 inhib – inhibitors of human CYP2C9; P11712; CYP2C9 Supersomes, luciferin-H conversion, luminescence; inhibition, % at 5 µM; 20% of 96,000 active; AID 777;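 active = blocking of liver enzyme CYP2C9 beyond about 50% at 5 µM, limit read from the data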
* = called active by the depositor; / = not tested or not shown. Compounds with a hit are over-represented: about 22% of the library has one in this group of screens.

SMILES	Measles CPE	CYP2C19 inhib	CYP2C9 activ	CYP2C19 activ	CYP2C9 inhib
CCc1ccccc1NC(=O)CC(c1ccc(OC)cc1)n1cccc1 (centres undefined)	6.3	/	/	/	/
Cn1c(/C(C#N)=C/C2CC=CCC2)nc2ccccc21 (centres undefined)	7.2	58.0*	0.9	0.4	13.8
COc1ccc(CCNC(=O)CSc2nnnn2-c2ccccc2)cc1	8.1	75.7*	0.2	0.2	77.8*
O=C(NC1CCCCC1)C(c1cccnc1)N(C(=O)c1csnn1)C1CCCC1 (centres undefined)	7.8	/	/	/	/
O=C(NCCCN1CCC(Cc2ccccc2)CC1)C1CC(=O)N(C2CCCCCC2)C1 (centres undefined)	13.7	20.6	0.6	0.8	43.5
CC1Cc2ccccc2N1C(=O)CSc1nnc2sc3ccccc3n12 (centres undefined)	1.4	99.9*	0.3	0	66.7*
CC(=O)Nc1ccc(NC(=O)CNS(=O)(=O)c2ccc(C)cc2)cc1	22.9	41.5	0.7	0.6	28.0
Clc1ccc(C2=CSC3=NCCN23)cc1Cl	54.5*	71.3*	0.7	0.3	25.6
COCCCN1C(=O)c2ccc(C(=O)Nc3ccccc3OC)cc2C1=O	4.3	34.8	2*	0.7	-99.7
Cc1oc(C(=O)O)cc1CSc1nnc(-c2ccccc2)n1C	14.5	-16.5	0.7	1.2	29.4
O=S(=O)(c1ccc(F)cc1)N1CCN(c2ncnc3c2cnn3-c2ccccc2)CC1	16.9	3.6	1	1	3.1
COc1ccc2cc(CN(CCCN3CCOCC3)Cc3nnnn3C3CCCCC3)c(=O)[nH]c2c1	2.7	38.8	0.9	0.6	7.3
Fc1ccc(NCc2cn3ccccc3n2)cc1	6.3	84.3*	0.7	0.2	29.4
CCCS(=O)(=O)NCc1ccc2c(c1)cc(C)n2C	8.2	/	/	/	/
O=C(Nc1ccccc1)O/N=C(\c1ccccc1)c1ccccn1	4.0	24.4	0.4	0.8	61.1*
O=C(COc1ncnc2sccc12)N1CCN(S(=O)(=O)c2ccc(Cl)cc2)CC1	8.2	0.6	0.9	1	11.6
COc1ccccc1C(=O)NCC1CCN(c2ccc(S(=O)(=O)N3CCOCC3)cc2)CC1	15.5	58.4*	0.6	0.4	35.5
Cc1ccccc1NC(=O)NCCN1C(=O)C2C3C=CC(C3)C2C1=O (centres undefined)	11.0	50.2*	1	0.5	4.6
Cc1ccc(-c2csc3nnc(SCC(=O)N4CCN(Cc5ccccc5)CC4)n23)cc1	1.7	56.8*	0.3	0.4	68.5*
COc1cc(OC)cc(-c2nnc(SCC(=O)N(C(C)C)C(C)C)o2)c1	6.4	72.0*	2.3*	0.3	-133.2
CCOC(=O)c1[nH]c(C)c(C(=O)c2ccc(C)cc2)c1C	14.1	62.7*	0.7	0.4	35.0
c1ccc(C(c2nnnn2C2CCCC2)N2CCN(c3nc4ccccc4s3)CC2)cc1 (centres undefined)	6.3	/	/	/	/
CCN(C(=O)CCN1C(=O)c2ccccc2C1=O)C1CCCCC1	2.3	77.5*	1.4	0.2	-44.8
CC(OC(=O)c1ccc([N+](=O)[O-])s1)C(=O)Nc1ncc(Cl)cc1Cl (centres undefined)	10.7	/	/	/	/
COc1ccc(CC/C(=N\O)C2(O)CCCCC2)cc1	11.5	58.5*	0.3	0.4	69.8*
SMILES	Measles CPE	CYP2C19 inhib	CYP2C9 activ	CYP2C19 activ	CYP2C9 inhib
Cc1cc([N+](=O)[O-])nn1CC(=O)N1CCCc2ccccc21	5.4	/	/	/	/
Cc1ccc(OCCn2cnc3ccccc3c2=O)c([N+](=O)[O-])c1	4.0	/	/	/	/
COc1ccc(CNC(=O)c2ccc3nccnc3c2)cc1	3.4	7.7	1	0.9	1.6
CC1CCN(S(=O)(=O)c2cc(C(=O)N3CCN(c4ncccn4)CC3)ccc2Br)CC1	19.3	/	/	/	/
CNCCCNCc1ccc(SC)cc1	3.2	0.8	1	1	3.4
COc1cccc(-n2ccnc2SCC(=O)N2CCCc3ccccc32)c1	4.2	/	/	/	/
Cc1oc(-c2ccccc2F)nc1CS(=O)CC(=O)NCc1cccs1 (centres undefined)	6.4	53.3*	0.4	0.5	63.2*
COc1ccc(C(=O)/C=C2/c3ccccc3CC(C)(C)N2C)cc1OC	20.8	/	/	/	/
Clc1ccc(CSc2nnc(-c3c[nH]c4ccccc34)o2)cc1	28.2	4.9	0.8	1	19.5
O=C(NC(C(=O)N/N=C/c1ccccc1)c1n[nH]c(=O)c2ccccc12)c1ccccc1 (centres undefined)	4.1	36.8	0.5	0.6	51.9*
O=S(=O)(c1ccc(Oc2ccc(S(=O)(=O)N3CCOCC3)cc2)cc1)N1CCOCC1	3.9	-1.8	1.1	1	-13.6
COCCn1c(SCC(=O)N2CCCc3ccccc32)nnc1-c1ccoc1C	9.3	/	/	/	/
CCc1nnc(NC(=O)CSc2nnc(-c3ccoc3C)n2-c2cccc(C)c2)s1	17.0	37.1	0.5	0.6	53.7*
COc1cc(/C=C/C(=O)OCC(=O)NC(=O)NC23CC4CC(CC(C4)C2)C3)ccc1OCC#N	8.4	/	/	/	/
CN1CCN(C(=O)c2ccccc2-c2nc(-c3ccccc3)no2)CC1	5.2	27.5	0.3	0.7	71.0*
CCC(C(=O)Nc1nc(C)cs1)c1ccccc1 (centres undefined)	3.4	21.5	0.7	0.8	32.6
COc1ccc(S(=O)(=O)Nc2ccc(F)c(F)c2)cc1Cl	3.6	61.1*	0.7	0.4	33.8
O=C(c1cc2sccc2n1Cc1ccccc1)N1CCc2ccccc21	6.2	12.7	0.4	0.9	63.1*
Cc1ccc(CCNC(=O)CS(=O)Cc2nc(-c3cccc(C)c3)oc2C)cc1 (centres undefined)	8.4	64.0*	0.3	0.4	70.1*
N#CCC(CNc1ncc(C(F)(F)F)cc1Cl)OC(=O)c1ccc(Cl)cc1 (centres undefined)	22.1	83.6*	1.1	0.2	-8.6
COC(=O)c1cccc2c1-c1ccccc1/C2=N/O	17.1	58.8*	0.2	0.4	84.5*
Cc1nc2c(C(=O)NCc3ccc4c(c3)OCO4)cnn2c(C)c1Cc1ccc(F)cc1Cl	0.1	58.8*	0.1	0.4	85.7*
Cc1ccc(F)c(NC(=O)C2CCCCC2C(=O)O)c1 (centres undefined)	3.1	-4.0	1	1	-2.4
O=C1CC(c2ccccc2)CC(O)=C1C=NCCN1CCN(C(=S)Nc2cccc(Cl)c2)CC1 (centres undefined)	9.0	72.3*	0.5	0.3	47.2
Cc1cc(C)n(-c2ccc(C(=O)OCC(=O)c3c(N)n(C)c(=O)n(C)c3=O)cc2)n1	10.3	19.8	0.9	0.8	11.4
SMILES	Measles CPE	CYP2C19 inhib	CYP2C9 activ	CYP2C19 activ	CYP2C9 inhib
c1ccc2c(CNCCN3CCOCC3)cccc2c1	20.2	26.0	0.9	0.7	12.9
CC1CCCN(S(=O)(=O)c2ccc(Br)s2)C1 (centres undefined)	3.3	/	/	/	/
Clc1ccc(-c2nn3c(-c4ccccn4)nnc3s2)c(Cl)c1	/	34.8	0.7	0.7	28.6
CC1=CC(C)(C)N(C(=O)c2ccc(F)cc2)c2cc3c(cc21)OCO3	12.7	95.2*	0	0	96.7*
Cc1ccc(CSc2nc3c(c(SCC(=O)O)n2)CCCC3)cc1	19.2	-2.6	0.7	1	32.5
COc1ccc(NS(=O)(=O)c2cccc(N/C(=N\S(=O)(=O)c3ccccc3)c3ccc(F)cc3)c2)cc1	5.5	/	/	/	/
CCN(CC)c1ccc(NC(=O)c2cc(Cl)ccc2OC)cc1	12.8	23.6	2.9*	0.8	-192.4
CCOC(=O)c1c(C)nc2c(c1-c1cc(OC)ccc1OC)C(=O)c1ccccc1-2	8.8	22.3	1.1	0.8	-8.2

Compound activity: PubChem, several laboratories
